# Source: PubChem BioAssay (Broad Institute)
# Many of the other results were omitted from the sample, so hits are more common in it than they were.
# C diff growth = inhibitors of Clostridium difficile growth | growth activity, negative = inhibition, % at 16 µg/mL (by protocol) | Clostridium difficile clinical isolate growth, OD600, 24 h; hits give low values | AID 1259249 | 86,000 compounds, 0.25% hits;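 active means mean growth activity at or below -80% and every replicate also at or below -80%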;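 further: 0% = DMSO wells and -100% = levofloxacin 16 µg/mL wells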
# * marks the source's active call; other numbers are inactive results; ! = not confirmed by another sample.
SMILES,C diff growth
COc1ccccc1NC(=O)N1C[C@@H]2N[C@H](C1)C2c1ccc(/C=C/c2ccccc2)cc1 (some centres not stated),5.4
O=C(N[C@H]1CC[C@H](CCn2cc(-c3ccccn3)nn2)O[C@@H]1CO)c1cccnc1,2.7
O=S(=O)(c1ccc(F)cc1)N1C[C@@H]2N[C@H](C1)C2c1ccc(/C=C/c2ccccc2)cc1 (some centres not stated),-98.8*!
CN(C)C(=O)c1cccc(-c2ccc(C3[C@@H]4CN(Cc5ccccc5F)C[C@H]3N4)cc2)c1 (some centres not stated),59.3
O=C(Nc1ccccc1)N1C[C@@H]2N[C@H](C1)C2c1ccc(-c2ccccc2)cc1 (some centres not stated),62.2
Cc1cccc(-c2ccc(C3[C@@H]4CN(Cc5ccccc5F)C[C@H]3N4)cc2)c1 (some centres not stated),-97.9*
C[C@@H]1CN([C@@H](C)CO)C(=O)Cc2cc(NC(=O)Cn3cnnn3)ccc2O[C@@H]1CN(C)C(=O)Nc1ccc(C(F)(F)F)cc1,5.1
N#C[C@H]1[C@H](c2ccccc2C2=CCCCC2)[C@@H](CO)N1C(=O)c1cccc(F)c1,-3.0
O=C(NCC[C@@H]1CC[C@@H](NC(=O)C2CC2)[C@@H](CO)O1)Nc1ccc(Cl)cc1,-3.8
O=C(c1ccc(F)cc1)N1C[C@@H]2N[C@H](C1)C2c1ccc(/C=C/c2ccccc2)cc1 (some centres not stated),-99.2*!
O=S(=O)(c1ccccc1)N1C[C@@H]2N[C@H](C1)C2c1ccc(-c2ccccc2)cc1 (some centres not stated),55.7
CCCNC(=O)C[C@H]1C[C@H]2c3cc(NC(=O)c4cccnc4)ccc3O[C@H]2[C@H](CO)O1,2.2
CCNC(=O)[C@@H]1[C@@H](CO)[C@@H]2Cn3c(ccc(-c4ccccc4F)c3=O)[C@H]1N2S(C)(=O)=O,-3.2
CN(C)CC(=O)N[C@H]1CC[C@H](CCNC(=O)Nc2ccc(C(F)(F)F)cc2)O[C@H]1CO,-94.2*
CO[C@H]1CN(C)C(=O)c2ccc(NS(=O)(=O)CC(F)(F)F)cc2OC[C@H](C)N(C)C[C@H]1C,-0.9
O=C(NCC[C@H]1CC[C@@H](NC(=O)C2CCCC2)[C@@H](CO)O1)Nc1ccc(Cl)cc1,-0.8
O=C(Nc1ccccc1)N1C[C@@H]2N[C@H](C1)[C@@H]2c1ccc(/C=C/c2ccccc2)cc1,-96.9*
O=C(NCC[C@@H]1CC[C@@H](NC(=O)C2CCC2)[C@@H](CO)O1)Nc1ccc(Cl)cc1,3.3
O=C(Nc1ccc(C(F)(F)F)cc1)N[C@H]1CC[C@H](CCNC(=O)c2ccccc2F)O[C@@H]1CO,7.1
O=C(NCC[C@@H]1CC[C@H](NC(=O)C2CCC2)[C@H](CO)O1)Nc1ccc(Cl)cc1,-0.8
O=C(c1ccc2c(c1)OCO2)N1C[C@@H]2N[C@H](C1)C2c1ccc(/C=C/c2ccccc2)cc1 (some centres not stated),47.3
O=C(NCC[C@@H]1CC[C@H](NC(=O)C2CC2)[C@@H](CO)O1)Nc1ccc(C(F)(F)F)cc1,-94.0*
O=C(NCC[C@@H]1CC[C@@H](NC(=O)C2CC2)[C@@H](CO)O1)Nc1ccc(C(F)(F)F)cc1,-84.7*
O=C(c1ccncc1)N1C[C@@H]2N[C@H](C1)C2c1ccc(/C=C/c2ccccc2)cc1 (some centres not stated),-1.3
CN(C)CC(=O)N[C@H]1CC[C@H](CCNC(=O)Nc2ccc(Cl)cc2)O[C@H]1CO,1.5
SMILES,C diff growth
O=C(NCC[C@H]1CC[C@H](NC(=O)C2CC2)[C@H](CO)O1)Nc1ccc(Cl)cc1,2.3
Cc1ccc(S(=O)(=O)N(C)C[C@H]2OCCCC[C@@H](C)Oc3ccc(NC(=O)Nc4c(C)noc4C)cc3C(=O)N([C@H](C)CO)C[C@H]2C)cc1,-3.7
Cc1ccc(-c2ccc([C@@H]3[C@@H]4CN(Cc5ccccc5F)C[C@H]3N4)cc2)cc1,-100.9*
C/C=C/c1ccc(C2[C@@H]3CN(S(=O)(=O)c4ccc(C)cc4)C[C@H]2N3)cc1 (some centres not stated),-14.8
C[C@H]1CCCCO[C@H](CN(C)Cc2ccc(C(=O)O)cc2)[C@@H](C)CN([C@@H](C)CO)C(=O)c2cc(NC(=O)NC3CCCCC3)ccc2O1,-1.4
O=C(NCC[C@H]1CC[C@H](NC(=O)C2CC2)[C@@H](CO)O1)Nc1ccc(Cl)cc1,-0.8
O=C(NCC[C@@H]1CC[C@H](NC(=O)C2CC2)[C@H](CO)O1)Nc1ccc(C(F)(F)F)cc1,-95.1*
Cc1cccc(-c2ccc(C3[C@@H]4CN(Cc5cccnc5)C[C@H]3N4)cc2)c1 (some centres not stated),-1.4
CNC(=O)C[C@H]1CC[C@H]2[C@@H](COC[C@@H](O)CN2Cc2ccc(Cl)c(Cl)c2)O1,2.8
COc1ccc(S(=O)(=O)N(C)C[C@H]2OCCCC[C@@H](C)Oc3ccc(NS(=O)(=O)c4ccccc4)cc3C(=O)N([C@H](C)CO)C[C@@H]2C)cc1,-15.3
